Holding throughout (assay): DAPPL (digital affinity profiling via proximity ligation, sequencing); 10 mM Tris-HCl pH 7.5, 50 mM NaCl, 1 mM DTT, 4% glycerol, room temperature, 30 min; GST-TFs on glutathione beads, 16-mer random dsDNA library, 0.1% formaldehyde crosslink after washing; high values mean tight binding
Common to all, as to settings: protein: recombinant; tags: N-terminal GST; dsDNA, one strand shown

One assay deals with T1, ERF (Homo sapiens, UniProt P50548 1-548).
T1 sequence: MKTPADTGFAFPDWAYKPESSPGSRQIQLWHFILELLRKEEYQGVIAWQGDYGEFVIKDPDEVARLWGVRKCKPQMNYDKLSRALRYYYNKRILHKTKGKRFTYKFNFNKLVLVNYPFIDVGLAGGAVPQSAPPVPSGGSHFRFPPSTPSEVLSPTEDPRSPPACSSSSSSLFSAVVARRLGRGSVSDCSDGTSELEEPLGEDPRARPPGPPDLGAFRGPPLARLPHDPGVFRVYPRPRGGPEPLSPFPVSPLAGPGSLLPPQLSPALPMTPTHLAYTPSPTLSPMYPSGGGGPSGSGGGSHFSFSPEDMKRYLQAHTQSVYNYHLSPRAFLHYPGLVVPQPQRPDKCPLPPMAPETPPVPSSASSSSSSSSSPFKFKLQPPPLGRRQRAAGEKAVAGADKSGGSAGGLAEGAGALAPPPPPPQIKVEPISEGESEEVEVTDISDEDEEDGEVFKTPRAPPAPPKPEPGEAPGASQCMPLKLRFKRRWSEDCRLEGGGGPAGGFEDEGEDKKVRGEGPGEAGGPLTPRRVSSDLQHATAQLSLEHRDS
An outline of the steps: (§1)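 The binding signal reported is, for every hexamer, its read frequency for a factor over its read frequency for the tag-only sample. Reads came from pools of yeast-expressed, GST-fused human transcription factors on glutathione beads, barcoded with DNA and mixed with that sample, which were incubated with 200 nmole of a random double-stranded 16-mer DNA library in Tris/NaCl/DTT/glycerol buffer at room temperature for 30 min. After washing, the pools were crosslinked with 0.1% formaldehyde, proximity-ligated with BsaI/T4 ligase for 1 h at 37 °C, PCR-amplified and sequenced on an Illumina NextSeq500.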

The target of another assay is T2, ETV3L (Homo sapiens, UniProt Q6ZN32 1-361).
T2 sequence: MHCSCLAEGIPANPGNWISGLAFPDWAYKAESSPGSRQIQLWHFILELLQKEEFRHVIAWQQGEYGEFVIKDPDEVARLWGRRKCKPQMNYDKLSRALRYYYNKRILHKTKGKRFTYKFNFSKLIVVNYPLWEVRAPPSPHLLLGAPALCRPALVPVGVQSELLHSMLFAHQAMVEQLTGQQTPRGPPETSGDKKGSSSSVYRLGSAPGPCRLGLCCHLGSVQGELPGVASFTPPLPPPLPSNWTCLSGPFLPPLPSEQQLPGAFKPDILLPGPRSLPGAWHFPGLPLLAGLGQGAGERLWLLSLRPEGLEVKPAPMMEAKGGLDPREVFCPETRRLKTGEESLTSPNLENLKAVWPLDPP
An outline of the steps:
as §1

For a further assay, the target named is T3, ETS2 (Homo sapiens, UniProt P15036 1-469).
T3 sequence: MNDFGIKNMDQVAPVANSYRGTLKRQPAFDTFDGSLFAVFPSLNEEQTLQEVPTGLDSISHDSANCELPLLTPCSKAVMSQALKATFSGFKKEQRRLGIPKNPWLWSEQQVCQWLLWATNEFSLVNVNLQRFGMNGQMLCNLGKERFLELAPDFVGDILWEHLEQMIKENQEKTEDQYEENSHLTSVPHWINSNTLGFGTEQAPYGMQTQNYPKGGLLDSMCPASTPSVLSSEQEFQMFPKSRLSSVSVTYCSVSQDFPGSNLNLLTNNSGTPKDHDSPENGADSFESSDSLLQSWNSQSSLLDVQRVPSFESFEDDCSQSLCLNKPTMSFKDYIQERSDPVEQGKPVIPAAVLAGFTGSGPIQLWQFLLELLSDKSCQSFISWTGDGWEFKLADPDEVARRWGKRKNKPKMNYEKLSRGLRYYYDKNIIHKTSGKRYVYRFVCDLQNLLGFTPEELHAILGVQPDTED
An outline of the steps: as §1

The target of another assay is T4, SPDEF (Homo sapiens, UniProt O95238 1-335).
T4 sequence: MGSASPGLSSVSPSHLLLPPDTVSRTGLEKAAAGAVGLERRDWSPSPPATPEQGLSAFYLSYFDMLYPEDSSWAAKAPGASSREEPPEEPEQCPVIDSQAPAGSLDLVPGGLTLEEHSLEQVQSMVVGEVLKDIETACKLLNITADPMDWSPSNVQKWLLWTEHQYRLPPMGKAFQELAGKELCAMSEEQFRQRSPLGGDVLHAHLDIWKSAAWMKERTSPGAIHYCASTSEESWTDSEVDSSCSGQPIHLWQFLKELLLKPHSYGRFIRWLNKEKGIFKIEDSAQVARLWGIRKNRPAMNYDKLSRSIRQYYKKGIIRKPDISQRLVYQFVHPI
An outline of the steps: as §1

A further assay addresses T5, ETV7 (Homo sapiens, UniProt Q9Y603 1-341).
T5 sequence: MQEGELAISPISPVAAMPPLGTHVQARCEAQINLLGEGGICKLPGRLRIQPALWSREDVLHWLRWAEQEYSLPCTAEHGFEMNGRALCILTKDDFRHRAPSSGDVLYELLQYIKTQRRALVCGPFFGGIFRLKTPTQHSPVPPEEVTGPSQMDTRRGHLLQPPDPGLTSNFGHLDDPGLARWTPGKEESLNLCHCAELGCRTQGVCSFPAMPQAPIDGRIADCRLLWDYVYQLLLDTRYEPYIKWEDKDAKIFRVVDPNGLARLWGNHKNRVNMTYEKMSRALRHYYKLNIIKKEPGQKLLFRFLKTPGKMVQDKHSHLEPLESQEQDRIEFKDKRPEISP
An outline of the steps: as §1

For a further assay, the target named is T6, ELF5 (Homo sapiens, UniProt Q9UKW6-2 1-255).
T6 sequence: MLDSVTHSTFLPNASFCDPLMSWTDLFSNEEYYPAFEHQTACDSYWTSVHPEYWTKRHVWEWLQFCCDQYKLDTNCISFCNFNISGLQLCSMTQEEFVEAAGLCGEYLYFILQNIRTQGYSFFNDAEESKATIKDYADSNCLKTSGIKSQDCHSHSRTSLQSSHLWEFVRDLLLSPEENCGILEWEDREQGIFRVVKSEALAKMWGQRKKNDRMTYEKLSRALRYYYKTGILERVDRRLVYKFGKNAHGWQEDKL
An outline of the steps: as §1

The target of a further assay is T7, ETV3 (Homo sapiens, UniProt P41162-2 1-143).
T7 sequence: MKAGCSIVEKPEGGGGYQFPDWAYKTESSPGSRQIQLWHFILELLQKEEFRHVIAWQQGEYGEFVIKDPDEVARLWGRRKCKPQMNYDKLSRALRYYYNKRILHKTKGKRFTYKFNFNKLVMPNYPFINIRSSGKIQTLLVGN
An outline of the steps:
as §1

The target in a further assay is ETV6 (Homo sapiens, UniProt P41212 1-452). An outline of the steps:
as §1

ETV6, sequence (P41212 whole entry): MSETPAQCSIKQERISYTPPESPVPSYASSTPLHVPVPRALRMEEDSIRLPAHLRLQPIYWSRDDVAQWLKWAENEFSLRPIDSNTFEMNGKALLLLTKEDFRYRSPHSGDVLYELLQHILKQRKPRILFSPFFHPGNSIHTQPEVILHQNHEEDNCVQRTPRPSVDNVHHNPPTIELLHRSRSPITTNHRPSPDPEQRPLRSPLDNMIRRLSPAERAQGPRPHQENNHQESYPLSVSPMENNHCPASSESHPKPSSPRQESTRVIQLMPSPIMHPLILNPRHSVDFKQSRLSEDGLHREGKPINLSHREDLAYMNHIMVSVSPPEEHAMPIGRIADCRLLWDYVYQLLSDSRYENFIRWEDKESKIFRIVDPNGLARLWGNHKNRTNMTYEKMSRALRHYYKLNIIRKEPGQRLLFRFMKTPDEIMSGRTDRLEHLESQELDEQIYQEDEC

For the sequence TTACCT, the binding signal with ERF was 1.22 fold enrichment (6-mer frequency, TF over GST control); with ETV3L, 1.22 fold enrichment (6-mer frequency, TF over GST control); with ETS2, 1.32 fold enrichment (6-mer frequency, TF over GST control); in the assay with SPDEF it was 1.18 fold enrichment (6-mer frequency, TF over GST control); in the assay with ETV7, 1.36 fold enrichment (6-mer frequency, TF over GST control); with ELF5, 1.28 fold enrichment (6-mer frequency, TF over GST control). Moreover, the binding signal is 1.17 fold enrichment (6-mer frequency, TF over GST control) in the assay with ETV3 and 1.23 fold enrichment (6-mer frequency, TF over GST control) with ETV6.

Consider GCTTTA, for which the binding signal in the assay with ERF was 1.25 fold enrichment (6-mer frequency, TF over GST control); in the assay with ETV3L, 1.15 fold enrichment (6-mer frequency, TF over GST control); in the assay with ETS2 it was 1.2 fold enrichment (6-mer frequency, TF over GST control); with SPDEF it was 1.06 fold enrichment (6-mer frequency, TF over GST control); with ETV7, 1.19 fold enrichment (6-mer frequency, TF over GST control); in the assay with ELF5, 1.08 fold enrichment (6-mer frequency, TF over GST control). Moreover, the binding signal is 1.13 fold enrichment (6-mer frequency, TF over GST control) with ETV3 and 1.1 fold enrichment (6-mer frequency, TF over GST control) with ETV6.

For the sequence ACTACC, the binding signal in the assay with ERF was 1.72 fold enrichment (6-mer frequency, TF over GST control); in the assay with ETV3L it was 1.6 fold enrichment (6-mer frequency, TF over GST control); with ETS2, 1.7 fold enrichment (6-mer frequency, TF over GST control); with SPDEF, 1.61 fold enrichment (6-mer frequency, TF over GST control); with ETV7 it was 1.55 fold enrichment (6-mer frequency, TF over GST control); with ELF5 it was 1.76 fold enrichment (6-mer frequency, TF over GST control). For the same sequence, the binding signal is 1.7 fold enrichment (6-mer frequency, TF over GST control) with ETV3 and 1.74 fold enrichment (6-mer frequency, TF over GST control) in the assay with ETV6.

Take ATGACG: the binding signal is 1.39 fold enrichment (6-mer frequency, TF over GST control) with ERF; 1.34 fold enrichment (6-mer frequency, TF over GST control) with ETV3L; 1.26 fold enrichment (6-mer frequency, TF over GST control) with ETS2; 1.45 fold enrichment (6-mer frequency, TF over GST control) with SPDEF; 1.16 fold enrichment (6-mer frequency, TF over GST control) in the assay with ETV7; 1.44 fold enrichment (6-mer frequency, TF over GST control) with ELF5. The binding signal with ETV3 is 1.2 fold enrichment (6-mer frequency, TF over GST control); in the assay with ETV6, 1.28 fold enrichment (6-mer frequency, TF over GST control).

TGTTTC: the binding signal in the assay with ERF is 1.86 fold enrichment (6-mer frequency, TF over GST control); in the assay with ETV3L, 1.84 fold enrichment (6-mer frequency, TF over GST control); with ETS2, 1.79 fold enrichment (6-mer frequency, TF over GST control); with SPDEF it was 1.81 fold enrichment (6-mer frequency, TF over GST control); in the assay with ETV7 it was 1.89 fold enrichment (6-mer frequency, TF over GST control); with ELF5 it was 2.08 fold enrichment (6-mer frequency, TF over GST control). Also, the binding signal was 1.83 fold enrichment (6-mer frequency, TF over GST control) with ETV3 and 1.95 fold enrichment (6-mer frequency, TF over GST control) in the assay with ETV6.

For the sequence TTTACT, the binding signal with ERF was 1.3 fold enrichment (6-mer frequency, TF over GST control); with ETV3L it was 1.42 fold enrichment (6-mer frequency, TF over GST control); in the assay with ETS2 it was 1.44 fold enrichment (6-mer frequency, TF over GST control); with SPDEF, 1.44 fold enrichment (6-mer frequency, TF over GST control); in the assay with ETV7 it was 1.57 fold enrichment (6-mer frequency, TF over GST control); with ELF5, 1.36 fold enrichment (6-mer frequency, TF over GST control). The binding signal is 1.53 fold enrichment (6-mer frequency, TF over GST control) with ETV3 and 1.44 fold enrichment (6-mer frequency, TF over GST control) in the assay with ETV6.

Consider CATTTA, for which the binding signal in the assay with ERF was 1.23 fold enrichment (6-mer frequency, TF over GST control); in the assay with ETV3L it was 1.24 fold enrichment (6-mer frequency, TF over GST control); with ETS2, 1.31 fold enrichment (6-mer frequency, TF over GST control); in the assay with SPDEF it was 1.22 fold enrichment (6-mer frequency, TF over GST control); in the assay with ETV7, 1.27 fold enrichment (6-mer frequency, TF over GST control); with ELF5, 1.11 fold enrichment (6-mer frequency, TF over GST control). Moreover, the binding signal was 1.23 fold enrichment (6-mer frequency, TF over GST control) with ETV3 and 1.13 fold enrichment (6-mer frequency, TF over GST control) in the assay with ETV6.

The values are drawn from paper PMC7862700, “An all-to-all approach to the identification of sequence-specific readers for epigenetic DNA modifications on cytosine”.
